Each structure is given as a SMILES string. Values without a mark were called inactive. Active and inactive are the calls of the source.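 Rule for the calls: active = inhibition reaching about 16% in any single replicate (limit read from the data); inactive = the rest.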

For the assay, the target named is Hexokinase HKDC1 (Homo sapiens) (UniProt Q2TB90). The assay can be described thus: compounds lowering human HKDC1 activity – biochemical, single concentration, confirmation (AID 504710). The following applies: recombinant HKDC1, G6PDH/diaphorase/resazurin fluorescence; at 20 µM; stronger effect = higher value. Background: Alamar Blue is a resazurin reagent that responds to reducing activity.
Sequence of Hexokinase HKDC1 (Homo sapiens) (Q2TB90 whole entry, looked up): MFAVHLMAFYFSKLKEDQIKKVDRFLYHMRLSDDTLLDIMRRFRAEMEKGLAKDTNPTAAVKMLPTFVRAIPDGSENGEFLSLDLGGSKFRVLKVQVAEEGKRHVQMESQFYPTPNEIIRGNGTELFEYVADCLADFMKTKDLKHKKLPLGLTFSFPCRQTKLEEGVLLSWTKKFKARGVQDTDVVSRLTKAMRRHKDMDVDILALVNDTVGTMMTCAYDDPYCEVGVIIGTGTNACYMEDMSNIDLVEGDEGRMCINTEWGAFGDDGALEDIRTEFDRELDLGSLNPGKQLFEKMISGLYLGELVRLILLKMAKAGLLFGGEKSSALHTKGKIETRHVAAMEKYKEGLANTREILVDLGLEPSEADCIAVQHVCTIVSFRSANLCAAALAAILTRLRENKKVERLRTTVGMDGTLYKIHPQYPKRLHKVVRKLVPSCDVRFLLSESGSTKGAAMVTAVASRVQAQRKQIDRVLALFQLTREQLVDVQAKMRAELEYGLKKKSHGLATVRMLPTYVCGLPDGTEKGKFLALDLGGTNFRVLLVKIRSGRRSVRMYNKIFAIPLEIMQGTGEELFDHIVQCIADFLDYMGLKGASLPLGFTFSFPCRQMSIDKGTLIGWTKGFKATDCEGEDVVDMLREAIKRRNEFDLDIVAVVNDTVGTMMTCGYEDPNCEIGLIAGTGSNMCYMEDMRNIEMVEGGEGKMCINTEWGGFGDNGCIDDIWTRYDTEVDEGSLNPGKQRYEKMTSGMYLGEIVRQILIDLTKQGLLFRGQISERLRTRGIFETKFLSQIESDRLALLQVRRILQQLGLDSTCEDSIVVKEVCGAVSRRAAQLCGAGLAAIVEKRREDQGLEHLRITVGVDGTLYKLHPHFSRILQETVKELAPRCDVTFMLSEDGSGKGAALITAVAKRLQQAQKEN
Turning to `CCn1cc(C(=O)NCc2ccc3c(c2)OCO3)c2cc(OC)c(OC)cc2c1=O`, the inhibition (usually the drop in the measured response relative to a control, in per cent) was 45.9% (active).
With `Nc1nc(N2CCN(c3ccccn3)CC2)nc2ccccc12` the figure was -44.1%; with `COc1cc(/C=C(\C#N)c2nc3ccc(C)cc3[nH]2)cc([N+](=O)[O-])c1O`, 42.2% (active); with `O=C1C(N2CCOCC2)=C(n2nnc3ccccc32)C(=O)c2ccccc21`, 54.8% (active).
The figure for `Clc1cccc(N=C2NN=C(c3ccc4c(c3)OCCO4)CS2)c1` is -99.6%.
The figure for `O=C1C=CC(=O)C(C2=C3C(=O)N(CCc4ccccc4)CC(=O)N3CCC2)=C1` is 70.9% (active).
Take `Fc1ccccc1N=C1NN=C(c2ccccc2)CS1`: the inhibition was -53.4%.
With `CCCCC[C@H](O)/C=C/[C@@H]1[C@@H](C/C=C\CCCC(=O)OC)[C@@H](O)C[C@H]1O` the figure was 61% (active); with `CC(C)c1nc2oc3c(NCCO)ncnc3c2c2c1COC(C)(C)C2`, 66.2% (active).
Take `CC(=NNC(=S)N1CCCCC1)c1cccc(C)n1`: the inhibition was -39.6%.
With `CCc1ccc2c(c1)C(NC(C)=O)C(=O)N2CCN1CCOCC1` (stereo not drawn), the inhibition is 57.2% (active).
With `COc1cc(/C=C2/C(=O)NN(c3ccc(Cl)c(Cl)c3)C2=O)cc([N+](=O)[O-])c1O` the figure was 33.1% (active).
The figure for `CCC(C)C(N)C1=NC(C(=O)N[C@@H](CC(C)C)C(=O)N[C@H](CCC(=O)[O-])C(=O)N[C@H](C(=O)N[C@H]2CCCCNC(=O)[C@H](CC(N)=O)NC(=O)[C@@H](CC(=O)[O-])NC(=O)[C@H](Cc3cnc[nH]3)NC(=O)[C@@H](Cc3ccccc3)NC(=O)[C@H]([C@@H](C)CC)NC(=O)[C@@H](CCCN)NC2=O)[C@@H](C)CC)CS1.[Zn+2]` (stereo partly drawn) is 74.9% (active).

The values above are taken from PubChem BioAssay AID504710 (Sanford-Burnham Center for Chemical Genomics, 2011).
